Vaccinia mCherry = qHTS for Stage-Specific Inhibitors of Vaccinia Orthopoxvirus: mCherry Reporter Primary qHTS; AID 720579, 2013; Vaccinia virus mCherry reporter infection, fluorescence; Potency, µM (series often up to 36.5 µM), without a hit: at the top dose activity change, negative = inhibition, usual class: inhibitors; 310,000 tested, 0.63% active; calls by dose curve; tested in A549 cells; further: on the % scale 0 is the no-effect control and ±100 the full control effect; nearly all actives have a fitted effect of over 35% in size
Pf growth 96h = Primary qHTS for delayed death inhibitors of the malarial parasite plastid, 96 hour incubation; P. falciparum luciferase reporter growth, 96 h; Potency, µM (highest dose often 28.7 µM), without a hit: at the top dose activity change, negative = inhibition, usual class: inhibitors; 320,000 tested, 6.9% active; AID 504834, 2011; further: on the % scale 0 is the no-effect control and ±100 the full control effect
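P. falciparum expressing integrated firefly luciferase, in erythrocytes at 2% hematocrit, 0.05% parasitemia, incubated with compounds 96 h at 37 C, 5% CO2. Growth inhibition read as loss of luminescence; two-generation exposure targets delayed-death apicoplast inhibitors.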
NS1 function inh = qHTS Assay for Inhibitors of Influenza NS1 Protein Function | Potency, µM (highest dose often 46.1 µM), for inactives: at the highest dose activity, positive = more growth | 270,000 tested, 0.4% active | AID 2326, 2010; calls by dose curve; further: actives are rising curves; nearly all actives have a fitted effect of over 50% in size
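In this qHTS, NS1 from influenza A is expressed in budding yeast, where it slows growth. Cells are switched from glucose to 2% galactose medium (pH 6.0, -URA), treated with compound, and growth recovery is read at OD600.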
HCV inh = qHTS Assay for Inhibitors of Hepatitis C Virus (HCV). Huh7.5.1 HCVcc-Cre infection, luciferase reporter, 44 h. Potency, µM (doses to about 41.8 µM), for inactives: at the highest dose activity change, negative = inhibition, actives largely listed as inhibitors. 340,000 tested, 3.4% active. AID 651820, 2012; further: on the % scale 0 is the no-effect control and ±100 the full control effect
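Reporter virus HCVcc-Cre (~0.5 moi) infects cells exposed to compound; seeding density 1,000 cells/well with 4 h settling beforehand. Luminescence, 15 sec read, taken 44 h post-infection following a 15 min RT substrate incubation.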
Pf growth 48h = Primary qHTS for delayed death inhibitors of the malarial parasite plastid, 48 hour incubation | P. falciparum luciferase growth in erythrocytes, 48 h | Potency, µM (doses to about 28.7 µM), for the others: at the top dose activity change, negative = inhibition, hits mostly inhibitors | 310,000 tested, 5.9% active; further: on the % scale 0 is the no-effect control and ±100 the full control effect
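Here the parasites carry a stable luciferase gene and grow inside erythrocytes in Albumax-based RPMI medium with compound for one erythrocytic cycle. Activity is scored as loss of luminescent signal.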
Vaccinia Venus = qHTS for Stage-Specific Inhibitors of Vaccinia Orthopoxvirus: Venus Reporter Primary qHTS | 330,000 tested, 0.46% active | AID 720580, 2013 | Potency, µM (series often up to 36.5 µM), for inactives: at the top dose activity change, negative = inhibition, actives largely listed as inhibitors | Vaccinia virus Venus reporter expression, fluorescence; calls by dose curve; tested in A549 cells; further: on the % scale 0 is the no-effect control and ±100 the full control effect; nearly all actives have a fitted effect of over 30% in size
Starred values were filed as active, the others as inactive; i = inactive; ? = inconclusive; nt = no result given; [ ] = remark or other dose. Sampled rows, rich in hits. Any-hit rate of the full collection: about 11%. Unless noted, the call rests on the fitted dose curve; in most records, active means well fitted inhibition curve with a large enough effect; inconclusive means small, poorly fitted or top-dose-only effect, or another doubt; inactive means no such curve, though single readings can be large or run the other way. Potency means the concentration at half of the fitted maximal effect.

SMILES	Vaccinia mCherry	Pf growth 96h	NS1 function inh	HCV inh	Pf growth 48h	Vaccinia Venus
C=CCN1C(=O)/C(=C\C(C)=C\c2ccccc2)SC1=S	-27%	-18%	17%	7%	-8%	-21%
C=CCOc1cccc(/C=N/NC(=O)C(OC)c2ccccc2)c1 (configuration not stated)	i	13µM*	-14%	-4%	-16%	-13%
C=CC[C@@H](Cc1ccc(F)cc1)C(=O)OC[C@H]1CCCN1C(=O)[C@@H](CC=C)CC(=O)N(CCO)Cc1ccccc1	-11%	nt	nt	?	nt	-26%
CCN1CCN(CCNC(=O)c2ccc3c(c2)N(Cc2ccc(F)cc2)C(=O)c2ccccc2S3=O)CC1 (configuration not stated)	-2%	10%	0%	?	10µM*	-28%
Brc1cccc(Nc2nc(-c3cccnc3)cs2)c1	?	102%	-52%	10µM*	0%	-22%
Clc1nc(NCCc2ccccc2)c2cn[nH]c2n1	-10%	nt	nt	?	nt	-27%
CN(Cc1ccccc1)Cc1nc2c([nH]1)c(=O)n(C)c(=O)n2C	i	10µM*	2%	3%	?	-16%
CCOC(=O)c1ccc(NC(=O)C(CC)(CC)C(=O)OCC)cc1	nt	nt	-35%	8%	8.3µM*	nt
COc1ccc2c(c1)c1c(c(=O)n(CCc3ccccc3)c(=O)n1Cc1cccc(Cl)c1)n2C	-7%	nt	nt	nt	nt	3%
CCN1C(=O)C(NC(C)=O)c2cc(OC)ccc21 (configuration not stated)	nt	20%	14%	11%	15%	-3%
CC(C)C(NS(=O)(=O)c1cccc2nsnc12)C(=O)N1CCn2c1nc1ccccc12 (configuration not stated)	0%	?	-1%	0%	nt	-6%
Cc1ccc(-c2ocnc2C(=O)Nc2ccccc2NC(=O)c2ccccn2)cc1	-20%	18%	3%	?	2.1µM*	-12%
O=C(COC(=O)c1cc([N+](=O)[O-])ccc1N1CCOCC1)NC1CCCCC1	-17%	-7%	nt	-21%	0%	-14%
CCOC(=O)N1CCN(S(=O)(=O)Cc2ccccc2)CC1	nt	-10%	1%	0%	37%	10%
CCC(COC)NCc1cn(-c2ccc(F)cc2F)nc1-c1ccccc1C (configuration not stated)	nt	9%	-1%	14%	?	nt
CCCN(CCC)C(=O)Cc1c(-c2ccc(Cl)cc2)nc2c(Cl)cc(Cl)cn12	-1%	3%	0%	23%	-17%	-17%
c1ccc(-c2nc(NCc3cccnc3)c3oc4ccccc4c3n2)cc1	nt	9.3µM*	-36%	?	?	nt
CCOC(=O)N1CCN(C(=O)c2ccc3c(c2)NC(=O)/C(=C/c2ccccc2)S3)CC1	-22%	15µM*	13%	?	-9%	-14%
COC(=O)CC1C(=O)NC(C)=C1C(=O)OC (configuration not stated)	nt	-6%	2%	nt	-4%	nt
O=C(c1cc(C2CC2)nc2ccc(Br)cc12)N1N=C(C(F)F)CC1(O)C(F)F (configuration not stated)	nt	9.3µM*	-42%	?	?	nt
O=C(Nc1cccnc1)c1ccc(Cl)c(S(=O)(=O)N2CCCCCC2)c1	?	nt	-49%	?	10µM*	?
CCOC(=O)c1c(NC(=O)C(C)Sc2cccc[n+]2[O-])sc2c1CCN(Cc1ccccc1)C2 (configuration not stated)	-21%	5.2µM*	1%	-15%	9.3µM*	-2%
Cc1ccc(-c2nnc(SCC(=O)Nc3ccc(S(=O)(=O)N4CCCCCC4)cc3)o2)cc1	-12%	11%[5.75 µM]	-4%	-3%	?	-6%
CC(C)N=c1scc(-c2cccs2)n1/N=C/c1ccc(O)c(O)c1O	?	?	-5%	-20%	-16%	?
O=C(Nc1ccc(Cl)cc1)Nc1ccc(Cl)c(Cl)c1	13µM*	2.7µM*	nt	?	2.3µM*	11µM*
SMILES	Vaccinia mCherry	Pf growth 96h	NS1 function inh	HCV inh	Pf growth 48h	Vaccinia Venus
CN(C)CCNc1ncnc2c1sc1nc(-c3ccccc3)c3c(c12)CCCC3	?	2%	3%	?	?	10µM*
Cc1ccc(NS(=O)(=O)c2cccc(C(=O)NCC(c3ccco3)N3CCCCC3)c2)cc1 (configuration not stated)	-11%	12µM*	5%	nt	?	-24%
CC(C)n1c(Nn2cnnc2)nc2ccccc21	-6%	-25%	?	10%	19%	3%
Cc1cccc(C)c1NC(=O)CSCc1cnn(-c2ccccc2)c1-n1cccc1	-11%	nt	nt	nt	nt	-15%
CCOC(=O)CSc1nc2cc(OCC)ccc2cc1C#N	nt	nt	-3%	-27%	119%	nt
C#CCOCCOCCOCCNc1nc(N2CCN(C(=O)CCCCCCCCCCNC(=O)[C@H]([C@@H](C)CC)n3cc(CCCCN=C(N)N)nn3)CC2)nc(N2CCN(C(=O)CCCCCCCCCCNC(=O)[C@H](CO)n3cc(CCCCCN)nn3)CC2)n1	?	5.2µM*	nt	?	5.2µM*	7.1µM*
Cc1cccc(NC(=O)NCC2CCN(c3ccc(S(=O)(=O)N4CCOCC4)cc3)CC2)c1	-13%	?	-2%	?	?	-8%
N#Cc1ccc(NC(=O)Nc2ccc(Cl)cc2)cc1	?	29%	-44%	?	?	11µM*
Cn1cnc2c1c(=O)n(Cc1ccccc1)c(=O)n2C	i	-30%	-2%	-1%	nt	-8%
COc1ccc(-c2nc3ncccn3c2Nc2ccc3c(c2)OCCO3)cc1	?	30%	5%	-6%	?	-23%
CC(C)(C)Nc1nc2nonc2nc1NC(C)(C)C	-29%	?	-2%	?	nt	-28%
Cc1nc2ccccc2c2c1CC(C(C)(Cl)Br)O2 (configuration not stated)	nt	-5%	-10%	3.2µM*	?	nt
